Measured values reported in PubChem BioAssay AID463173 (ICCB-Longwood Screening Facility, Harvard Medical School, 2010).
About 4,300 (8.3%) of roughly 52,000 compounds were called active. The list comes from a sample in which actives are over-represented; it also holds similar structures and randomly drawn compounds. Values without a mark were called inactive. Rule as the data show it: active = survival mostly below about 52% (no sharp cut-off); inactive = mostly above about 56%.

Test system: DeltatarO mutant
Assay: growth inhibition of S. aureus wild type versus tarO mutant, primary screen, teichoic acid synthesis inhibitors, RN4220, OD600 (AID 463173)
Conditions: OD600, 18 h, hits give low values, screened at 18.75 µg/mL (by protocol)

Compound	survival
O=C(O)CC1CCS(=O)(=O)C1 (stereo not drawn)	62%
CC(C)c1ccc(Nc2c(-c3ccccc3O)nc3cnccn23)cc1	55%
CCN1CCN(c2c(S(=O)(=O)c3ccc(Cl)cc3)cnc3ccccc23)CC1	77%
COc1ccccc1Oc1nc2c(c(=O)n(C)c(=O)n2C)n1Cc1cccc(Br)c1	40% (active)
CCOc1ccc(OCC(=O)Nc2c(C(=O)Nc3ccc(C)cc3)oc3ccccc23)cc1	73%
COCCCNc1nc2c(c(=O)[nH]c(=O)n2C)n1CC(O)COc1ccc(Cl)cc1 (stereo not drawn)	66%
CCc1ccccc1NC(=O)NCc1ccc2c(c1)CCN2C(=O)c1ccccc1	125%
Cc1ccc(OC(=O)c2cccnc2)cc1	97%
Cc1cccc(N2CCN(C(=O)Cc3c(C(=O)O)c(C)cn3C)CC2)c1C	96%
O=C(CSCc1ccccc1Cl)N1CCN(c2ccc(F)cc2)CC1	46% (active)
O=C(COc1ccc(F)cc1)Nc1nnc(S(=O)(=O)N2CCCC2)s1	39% (active)
CC(C)Oc1ccc(CNC(=O)CCn2c(=O)c3cccn3c3ccc(F)cc32)cc1	48%
O=C(Cn1c(=O)nc(-c2ccccc2)c2cc(Cl)ccc21)NCc1ccccc1	83%
Cn1c(=O)c2c(nc(N3CCOCC3)n2Cc2ccccc2F)n(C)c1=O	71%
O=c1oc2ccccc2cc1-c1cn2cc(Cc3ccc(Br)cc3)sc2n1	66%
COc1ccc(-c2nnc(SCC#N)o2)cc1	74%
O=C(Nc1nnc(S(=O)(=O)N2CCCc3ccccc32)s1)c1ccccc1	27% (active)
CC(C)OCCCNC(=O)c1ccc(-n2c(-c3ccccc3)cc3c2CCCC3)cc1	75%
CC(C)(C)c1ccc(C(=O)NCC(c2ccco2)S(=O)(=O)c2ccccc2)cc1 (stereo not drawn)	101%
Cc1cccc(-c2nc(CN3CCCC(C(=O)N4CCN(c5cc(Cl)ccc5C)CC4)C3)c(C)o2)c1 (stereo not drawn)	68%

Compound	survival
Cc1ccc2c(c1)CC(C)N2S(=O)(=O)c1nnc(NC(=O)c2ccccc2F)s1 (stereo not drawn)	9% (active)
Cc1ccc(-c2cc(C(=O)N(Cc3ccc(C(C)(C)C)cc3)Cc3ccco3)no2)cc1	113%
O=C(Nc1ccc(-c2nc3cc(Cl)ccc3o2)cc1)c1cc2ccccc2o1	52%
CC(C)Cc1nn2cc(-c3cccc(Br)c3)nc2s1	112%
CCOc1ccc(Nc2cc(C(=O)NCc3ccccc3Cl)c3ccccc3n2)cc1	86%
Cc1ccc(NC(=O)Cn2cc(S(=O)(=O)c3ccccc3)c(=O)c3cc4c(cc32)OCO4)cc1	97%
Cc1cccc(-c2nc(C)c(CCNC(=O)C(=O)Nc3ccccc3C#N)s2)c1	85%
Cc1ccc2nc(-c3c[nH]c4ccccc34)c(Nc3ccccc3)n2c1	78%
Cc1cc(C)cc(OCCSc2nc(-c3cccs3)nc3cc(=O)[nH]n23)c1	67%
COc1ccc(CNC(=O)CN2C(=O)CSc3ccc(S(=O)(=O)N4CCOCC4)cc32)c(OC)c1	91%
CN(C(=O)CSc1nc2ccc(NC(=O)CCc3ccccc3)cc2s1)c1ccccc1	73%
Cc1cccc2nc(-c3ccccn3)c(Nc3ccc(F)cc3)n12	-9% (active)
Cn1c(=O)c2cc(C(=O)NCCCN3CCN(c4ccc(F)cc4)CC3)sc2c2ccccc21	70%
O=C1CCSC2(C(=O)N(Cc3ccc(F)cc3)c3ccccc32)N1c1ccc(F)c(F)c1 (stereo not drawn)	83%
Cc1cccc(C(=O)Nc2ccc(N3CCC(N4CCCCC4)CC3)c(C(=O)O)c2)c1	100%
CCCCSc1ncnc2c1c(-c1ccccc1)cn2-c1cccc(F)c1	78%
Cc1cc(C)cc(NC(=O)CSc2nccn2C2CCCC2)c1	94%
Cc1ccc(-n2ncc(C(=O)NCCCN3CCc4ccccc4C3)c2C2CCN(C(=O)OC(C)(C)C)CC2)cc1C	73%
CCOC(=O)c1c(C)oc2ccc(N(C(=O)c3ccncc3)S(=O)(=O)c3ccc(F)cc3)cc12	28% (active)
Cn1nc(-c2ccc(OCC(=O)Nc3cccc(C(F)(F)F)c3)cc2)c2ccccc2c1=O	78%

Compound	survival
CCCc1cc(=O)oc2cc(C)c3c(-c4ccccc4)c(C)oc3c12	-10% (active)
COc1ccc2c(c1)-c1nc(NC(=O)c3ccc(Cl)cc3)sc1CC2	96%
Cc1ccccc1-c1ncnn1-c1sc2c(c1C#N)CCCCC2	72%
O=C(CN1C(=O)COc2ccc(S(=O)(=O)N3CCOCC3)cc21)N1CCN(c2cccc(C(F)(F)F)c2)CC1	93%
CN(C)c1ccc(C(CNS(=O)(=O)c2ccc(F)cc2)N2CCc3ccccc32)cc1 (stereo not drawn)	32% (active)
Cc1c(C)n(Cc2ccc(F)cc2)c2ccc(C(=O)N3CCN(c4ccc(Cl)cc4)CC3)cc12	83%
CN(C)S(=O)(=O)c1ccc2c(c1)N(CC(=O)NCc1ccccc1)C(=O)C1CCCCN21 (stereo not drawn)	67%
COc1ccccc1NC(=O)Cn1nc2c3cc(F)ccc3n(Cc3cccc(C)c3)cc-2c1=O	-2% (active)
N#C/C(=C\c1ccc(Cl)cc1Cl)c1nc(-c2cccc(Cl)c2)cs1	79%
Cc1ccccc1C(=O)Nc1ccc(S(=O)(=O)N2CCC(c3nc4ccccc4s3)CC2)cc1	40% (active)
O=C(NCc1nc(-c2ccccc2)no1)c1ccco1	68%
CCNC(=O)CCSc1nnc(-c2ccc(O)cc2)o1	95%
CCOC(=O)c1c(S(=O)(=O)N2CCCC(C(=O)Nc3ccc(OCC)cc3)C2)c(C)n(C)c1C (stereo not drawn)	99%
COc1ccc(CCNC(=O)CSc2nc3ccccc3nc2Cc2ccc(Cl)cc2)cc1OC	37% (active)
NC(=O)c1c(NC(=O)c2cc(-c3ccc(F)cc3)on2)sc2c1CCCC2	62%
Cc1ccc(C(=O)Nc2ccccc2C(=O)OCc2cc(=O)n3nc(C(C)C)sc3n2)cc1	78%
CCOC(=O)c1c(C)oc2nc(C)nc(NCc3cccc(OC)c3)c12	72%
N#C/C(=C/c1ccc(Cl)cc1Cl)c1nc2ccccc2c(=O)[nH]1	70%
